From PubChem BioAssay
Active and inactive are the calls of the source.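 Rule for the calls, unless noted: active = inhibition at or above 50% at 10 µM; inactive = inhibition below 50%.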

Columns and labels:
[1] = inhibitors of TNFa-induced NFkB p65 translocation, primary screen, imaging, HUVEC, MLSMR starter and 10KST1 sets (AID 438;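 active = inhibition above 20% together with a positive visual image hit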;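 note: compound added about 3h40 before a 20 min TNFalpha stimulation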;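 for inhibition: signal is the nuclear over cytoplasmic p65 intensity ratio per well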); conditions: HUVEC TNFa-induced p65 nuclear translocation; cell count: measured here: nuclei count (cytotoxicity indicator), at 2.08 µM; inhibition: at 2 µM, stronger effect = higher value, 0% TNFa-plus-vehicle, 100% no-TNFa wells
[2] = reduction of polyQ htt aggregates in cells – imaging, exon1htt(103Q)mCFP cells, high-content imaging, primary screen (AID 483;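 active = visual image review flags a hit and inhibition of aggregation exceeds 20%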;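 note: compound exposure lasted 3 days before fixation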;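 for nuclei count: percent of the per-plate median nuclei count of sample wells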); conditions: exon1htt(103Q)mCFP cell line, aggregate imaging, at 2 µM; inhibition of aggregation: stronger effect = higher value; nuclei count: measured here: cell count, toxicity
[3] = endothelial E-selectin expression blockers – imaging, HUVEC, immunofluorescence, MLSMR starter and 10KST1 sets, primary screen (AID 487;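 active = visually confirmed hit in the image check and inhibition above 20%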;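 for inhibition: signal is fraction of cell area covered by stained E-selectin grains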;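 for nuclei count: 100% = median nuclei count of all wells on the same plate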); conditions: HUVEC TNFalpha-induced E-selectin immunofluorescence imaging, at 2 µM; inhibition: stronger effect = higher value; nuclei count: measured here: cell number, toxicity
[4] = biological target: Voltage-gated potassium channel subunit beta-2 (Rattus norvegicus) (UniProt P62483); assay: inhibitors of rat Kvbeta2 reductase activity – biochemical, NADPH fluorescence, primary screen (AID 622;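 active = fluorescence slope higher than the sample average by over 3 SD, cut at about -0.22 in these data, passing the limit was not always enough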;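 note: slope of raw intensity against log time taken from 70 to 1610 s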); conditions: recombinant KvBeta, 4-cyanobenzaldehyde reduction, at 10 µM, stronger effect = higher value
Chain of Voltage-gated potassium channel subunit beta-2 (Rattus norvegicus) (P62483 whole entry, looked up): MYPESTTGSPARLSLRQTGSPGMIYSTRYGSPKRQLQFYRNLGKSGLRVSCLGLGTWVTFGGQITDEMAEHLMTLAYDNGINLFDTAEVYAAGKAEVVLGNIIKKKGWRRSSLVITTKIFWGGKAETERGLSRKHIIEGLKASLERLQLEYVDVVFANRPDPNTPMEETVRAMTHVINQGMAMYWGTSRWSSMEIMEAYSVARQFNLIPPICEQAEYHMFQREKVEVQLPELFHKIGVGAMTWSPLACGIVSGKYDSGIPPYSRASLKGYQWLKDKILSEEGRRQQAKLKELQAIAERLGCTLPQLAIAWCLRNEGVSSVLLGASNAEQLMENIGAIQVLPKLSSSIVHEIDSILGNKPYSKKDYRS

[5] = biological target: Voltage-gated potassium channel subunit beta-2 (Rattus norvegicus) (UniProt P62483); assay: enhancers of rat Kvbeta2 NADPH turnover – biochemical, NADPH fluorescence, primary screen (AID 623;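 active = NADPH fluorescence slope more negative than the mean of all samples by about 3 SD, 99.7% confidence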;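 note: fluorescence intensity change per second fitted from 20 to 320 s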); conditions: Recombinant KvBeta, NADPH fluorescence decrease slope, 10 min; at 10 µM; stronger effect = lower value
[6] = biological target: Alpha-2C adrenergic receptor (Homo sapiens) (UniProt P18825); assay: compounds altering alpha2C-coupled GIRK flux – cell-based, HEK293 alpha2C/GIRK1/2, thallium flux, primary screen (AID 624;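 active = fluorescence slope after compound addition differing from the mean of all screened samples at 99.7% confidence, in either direction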;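 note: slope of fluorescence ratio to pre-addition baseline per second over 15 to 24 s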); conditions: thallium flux BTC fluorescence, at 10 µM, actives lie on both sides
Chain of Alpha-2C adrenergic receptor (Homo sapiens) (P18825 whole entry, looked up): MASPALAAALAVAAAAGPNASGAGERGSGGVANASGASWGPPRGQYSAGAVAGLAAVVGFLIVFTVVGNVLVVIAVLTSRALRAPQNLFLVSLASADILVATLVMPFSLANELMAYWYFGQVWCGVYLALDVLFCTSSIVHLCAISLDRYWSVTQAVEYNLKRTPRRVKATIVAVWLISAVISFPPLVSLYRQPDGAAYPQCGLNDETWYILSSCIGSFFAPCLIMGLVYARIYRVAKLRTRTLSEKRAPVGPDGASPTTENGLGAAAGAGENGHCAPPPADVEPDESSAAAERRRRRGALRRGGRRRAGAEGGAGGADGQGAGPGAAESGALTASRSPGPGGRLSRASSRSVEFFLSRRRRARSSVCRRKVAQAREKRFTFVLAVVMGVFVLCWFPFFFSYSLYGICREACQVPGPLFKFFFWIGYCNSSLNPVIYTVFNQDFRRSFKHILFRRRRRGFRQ

[7] = blockers of RIG-like receptor reporter activation – cell-based, Sendai virus stimulus, luciferase, 10K MLSCN set, TLR/RLR signaling modifier project, primary screen (AID 602276); conditions: HEK293 RL24 IRF3 luciferase reporter, at 10 µM, stronger effect = higher value;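 note: firefly luciferase from ISG56 promoter only with Renilla not read in this screen; 0% = Sendai virus plus DMSO and 100% = medium plus DMSO without virus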
[8] = TLR3 IRF3 reporter activation blockers – cell-based, poly I:C stimulus, luciferase, 10K MLSCN set, primary screen (AID 602277;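 active = inhibition of the reporter signal at or above 50%; inactive = inhibition below 50%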); conditions: HEK293-TLR3 RL24 IRF3 luciferase reporter, at 10 µM, stronger effect = higher value

Row | SMILES | cell count [1] | inhibition [1] | inhibition of aggregation [2] | nuclei count [2] | inhibition [3] | nuclei count [3] | fluorescence slope [4] | NADPH fluorescence slope [5] | slope [6] | inhibition [7] | inhibition [8]
1 | COc1ccc(-c2nc(CSCC(=O)N3CCN(c4cccc(C)c4)C(C)C3)c(C)o2)cc1OC (stereo not drawn) | 549 | 2.3% (inactive) | 11.5% (inactive) | 92.1% | 5.7% (inactive) | 83.2% | -0.429 (inactive) | -5.4e-05 (inactive) | 0.00539 (inactive) | 4.11% (inactive) | 8.34% (inactive)
2 | CCOC(=O)N1CCN(C(=O)c2c(-c3ccccc3)noc2C)CC1 | 816 | 0% (inactive) | -5.9% (inactive) | 107% | -27.3% (inactive) | 106% | -0.421 (inactive) | -4.8e-05 (inactive) | 0.00537 (inactive) | 14% (inactive) | 31.9% (inactive)
3 | C=CCn1c(SCc2cccc(C#N)c2)nnc1-c1ccccc1O | 658 | -2.3% (inactive) | 5.6% (inactive) | 102% | -18.9% (inactive) | 110% | -0.574 (inactive) | 1.6e-05 (inactive) | 0.00698 (inactive) | 27.6% (inactive) | 46% (inactive)
4 | CCN(CC)CCCN1C(=O)C(O)=C(C(=O)c2ccco2)C1c1ccc(C)o1 (stereo not drawn) | 330 | 22.9% (inactive) | -17.3% (inactive) | 106% | -22.2% (inactive) | 99.7% | -0.607 (inactive) | -3.7e-05 (inactive) | 0.00682 (inactive) | 8.72% (inactive) | 8.23% (inactive)
5 | CCn1c(C)nc2cc(C(=O)OCCC(F)(F)F)ccc21 | 531 | -9% (inactive) | -1.8% (inactive) | 106% | 6.2% (inactive) | 92.5% | -0.263 (inactive) | -2.2e-05 (inactive) | 0.00759 (inactive) | -16.4% (inactive) | -104% (inactive)
6 | Cc1cc(C(=O)NCCCN2CCOCC2)n(-c2ccccc2)n1 | 624 | 3.3% (inactive) | -11.9% (inactive) | 92.5% | -29.6% (inactive) | 115% | -0.519 (inactive) | -2.1e-05 (inactive) | 0.00682 (inactive) | 9.1% (inactive) | 24.9% (inactive)
7 | CCOc1ccc(NC(=O)CSc2nc3cccnc3n2CC)cc1 | 579 | -15.8% (inactive) | -26.9% (inactive) | 92.3% | -54.8% (inactive) | 102% | -0.487 (inactive) | -2.4e-05 (inactive) | 0.00547 (inactive) | 12.5% (inactive) | 25.8% (inactive)
8 | CCOC(=O)Cc1nnc(NC(=O)c2ccccc2OCC)s1 | 583 | 12.6% (inactive) | 5.3% (inactive) | 102% | -43.9% (inactive) | 123% | -0.448 (inactive) | -0.000111 (inactive) | 0.005 (inactive) | 4.48% (inactive) | 4.72% (inactive)
9 | C=CCN1C(=O)CS/C1=N/c1nccs1 | 785 | -8.5% (inactive) | 3.5% (inactive) | 107% | -5.5% (inactive) | 101% | -0.459 (inactive) | -1.1e-05 (inactive) | 0.00406 (inactive) | 15.5% (inactive) | 14.3% (inactive)
10 | COc1ccc(CNc2oc(-c3ccccc3)nc2C#N)cc1 | 458 | 5% (inactive) | -12.2% (inactive) | 99.5% | -19.4% (inactive) | 67.2% | -0.523 (inactive) | 2.8e-05 (inactive) | 0.00683 (inactive) | -29.8% (inactive) | -35.1% (inactive)
11 | CCOc1cc(C2C(C#N)=C(N)Oc3n[nH]c(CC)c32)ccc1OCCN1CCOCC1 (stereo not drawn) | 421 | 23.4% (active) | 12.6% (inactive) | 108% | -49.3% (inactive) | 101% | -0.506 (inactive) | -3.1e-05 (inactive) | 0.00486 (inactive) | 14.3% (inactive) | 15.9% (inactive)
12 | CN(C)c1cc(NC(=O)CN2CCOCC2)c2ccccc2n1 | 863 | 1.2% (inactive) | 6.6% (inactive) | 101% | -75% (inactive) | 131% | -0.549 (inactive) | -3.5e-05 (inactive) | 0.00612 (inactive) | 9.32% (inactive) | 46.3% (inactive)
13 | CCOC(=O)c1ccccc1NC(=O)c1ccc2c(=O)n3c(nc2c1)CCCCC3 | 472 | 15.6% (inactive) | 9.6% (inactive) | 114% | -28.3% (inactive) | 81.5% | -0.399 (inactive) | -1.5e-05 (inactive) | 0.00636 (inactive) | 2.48% (inactive) | 32.9% (inactive)
14 | CCCc1nnc(SCC(=O)N2CCOCC2)n1Cc1ccco1 | 660 | -2.2% (inactive) | -10.6% (inactive) | 96.5% | -0.5% (inactive) | 101% | -0.617 (inactive) | -5.1e-05 (inactive) | 0.0036 (inactive) | 19.5% (inactive) | 22.7% (inactive)
15 | O=C(COC(=O)c1cnccn1)c1ccc(OC(=O)c2ccccc2)cc1 | 214 | -7.5% (inactive) | 21.7% (inactive) | 95.2% | -170% (inactive) | 132% | -0.359 (inactive) | -6.1e-05 (inactive) | 0.00809 (inactive) | 18.9% (inactive) | 35.6% (inactive)
16 | CCc1ccc(NC(=O)CSc2nnc(Cc3cccn3C)n2-c2ccc(OC)cc2)cc1 | 891 | 7.4% (inactive) | -2.2% (inactive) | 111% | -54.1% (inactive) | 117% | -0.609 (inactive) | 1.4e-05 (inactive) | 0.00529 (inactive) | 20.1% (inactive) | 23.6% (inactive)
17 | Brc1ccccc1-c1nc(-c2ccccc2)no1 | 428 | 2.3% (inactive) | -23% (inactive) | 94% | -25.4% (inactive) | 114% | -0.45 (inactive) | 2.8e-05 (inactive) | 0.00389 (inactive) | -15.5% (inactive) | -39.8% (inactive)
18 | Cc1cccc(C)c1NC(=O)CS(=O)CC(=O)NC1CCCc2ccccc21 (stereo not drawn) | 562 | -5.5% (inactive) | -3.7% (inactive) | 62.2% | -73.7% (inactive) | 108% | -0.61 (inactive) | -3e-05 (inactive) | 0.00417 (inactive) | 12.3% (inactive) | 20.9% (inactive)
19 | O=C(O)c1ccc2c3c(ncnc13)-c1ccccc1C2=O | 336 | -10.1% (inactive) | -50.8% (inactive) | 9.6% | -34.1% (inactive) | 93% | -0.155 (inactive) | -4.9e-06 (inactive) | 0.0028 (inactive) | 18.4% (inactive) | 26.7% (inactive)
20 | CCCCOC(=O)CNc1nnc(SCC(=O)OCC)[nH]c1=O | 659 | -10.5% (inactive) | 9.9% (inactive) | 94.8% | -32.4% (inactive) | 110% | -0.572 (inactive) | -7.9e-06 (inactive) | 0.00508 (inactive) | 2.96% (inactive) | -3.08% (inactive)
21 | O=C1CC(c2cccc(Cl)c2)Cc2nc(N3CCN(c4ccccc4)CC3)ncc21 (stereo not drawn) | 715 | -1.6% (inactive) | -8.3% (inactive) | 111% | -57.1% (inactive) | 140% | -0.442 (inactive) | 2.5e-05 (inactive) | 0.00428 (inactive) | -7.91% (inactive) | -2.99% (inactive)
22 | CC1(C)CC(=O)C=C(Nc2ccc(OCC(F)(F)C(F)F)cc2)C1 | 362 | -0.3% (inactive) | -25.2% (inactive) | 110% | -43% (inactive) | 116% | -0.324 (inactive) | -1.5e-05 (inactive) | 0.00531 (inactive) | -8.49% (inactive) | -18.3% (inactive)
23 | COC(=O)C(C)NC(=O)C12CC3CC(CC(C3)C1)C2 (stereo not drawn) | 512 | -5.8% (inactive) | 13.2% (inactive) | 103% | -31% (inactive) | 124% | -0.321 (inactive) | -2.1e-05 (inactive) | 0.0064 (inactive) | -0.739% (inactive) | 23% (inactive)
24 | CCn1nc(C(=O)OCC(=O)N2CCc3ccccc32)c2ccccc2c1=O | 301 | -8.8% (inactive) | 4.1% (inactive) | 68.3% | 25.7% (inactive) | 96.8% | -0.297 (inactive) | 2.7e-05 (inactive) | 0.00506 (inactive) | -3.24% (inactive) | 13.2% (inactive)
25 | Cc1cc(C)n(-c2nc3sc4c(c3c3nnc(SC(C)C)n23)CC(C)(C)OC4)n1 | 352 | 8.5% (inactive) | 2.2% (inactive) | 113% | -22% (inactive) | 117% | -0.455 (inactive) | 1.9e-05 (inactive) | 0.00472 (inactive) | -16.9% (inactive) | -11.9% (inactive)
26 | COc1cccc(C2CC(c3c(Cl)cccc3Cl)n3nc(N)nc3N2)c1 (stereo not drawn) | 568 | 13.8% (inactive) | -23.3% (inactive) | 75.1% | 25.6% (inactive) | 92.1% | -0.504 (inactive) | -1.9e-05 (inactive) | 0.00695 (inactive) | 22.2% (inactive) | 23.9% (inactive)
27 | CCCOc1ccccc1NC(=O)c1c(-c2ccccc2)noc1C | 800 | 4.6% (inactive) | 8.8% (inactive) | 111% | -43.4% (inactive) | 112% | -0.584 (inactive) | -1.4e-05 (inactive) | 0.00575 (inactive) | 10.6% (inactive) | 25.8% (inactive)
28 | COc1ccc(S(=O)(=O)n2nc(OC(=O)c3ccc(C)cc3)cc2N)cc1 | 566 | -19.6% (inactive) | -9.1% (inactive) | 106% | -31% (inactive) | 144% | -0.337 (inactive) | -1.2e-06 (inactive) | 0.00323 (inactive) | 14% (inactive) | 19.2% (inactive)
